# Laboratory results as given in PubChem BioAssay AID1851 (National Center for Advancing Translational Sciences (NCATS), 2009).
# Several values for one entry are separate records, joined by “and”; a condition that tells them apart may be missing. Identical values can stand only once. The campaign covered roughly 16,000 compounds. About 5,800 (36%) were called active. Inconclusive results (about 23%) are left out. The call rests on the fitted dose curve; in most records, active means well fitted curve in the direction sought with a large enough effect; inconclusive means small, poorly fitted or top-dose-only effect, or effect the other way; inactive means no such curve, though single readings can be large or run the other way. Some of the results follow. Some structures have more than one record in an assay (separate samples or runs), and their calls can disagree.
# Biological target: Cytochrome P450 2C19 (Homo sapiens) (UniProt P33261)
# Sequence (P33261 whole entry, looked up): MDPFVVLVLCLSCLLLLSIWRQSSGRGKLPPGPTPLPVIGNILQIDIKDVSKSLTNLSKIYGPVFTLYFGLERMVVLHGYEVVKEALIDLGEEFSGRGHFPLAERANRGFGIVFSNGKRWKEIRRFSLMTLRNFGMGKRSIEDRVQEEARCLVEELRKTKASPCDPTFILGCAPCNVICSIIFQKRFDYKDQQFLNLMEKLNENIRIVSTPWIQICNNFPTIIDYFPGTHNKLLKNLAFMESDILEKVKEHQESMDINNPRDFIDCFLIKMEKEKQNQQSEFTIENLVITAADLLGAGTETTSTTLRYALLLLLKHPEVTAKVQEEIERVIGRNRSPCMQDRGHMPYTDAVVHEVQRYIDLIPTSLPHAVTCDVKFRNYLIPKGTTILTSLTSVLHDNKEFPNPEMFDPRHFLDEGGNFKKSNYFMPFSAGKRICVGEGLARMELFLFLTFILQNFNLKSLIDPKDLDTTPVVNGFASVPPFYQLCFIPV
# Assay: Cytochrome panel assay with activity outcomes
# Settings: recombinant CYP, pro-luciferin dealkylation, luminescence, p450-cyp2c19; series mostly up to 57.1 µM
# On the % scale 0 is the no-effect control and ±100 the full control effect.
Compound,AC50,"activity, negative = inhibition"
Cc1snc(SCC(=O)N/N=C(\N)COc2cccc(C(F)(F)F)c2)c1C#N,4.47 µM (active),–
CCNc1nc(Sc2ccc(C)cc2)cc(C(F)(F)F)n1,11.2 µM (active),–
O=C(/C=C/c1cccnc1)c1ccc(NC(=O)c2cccc(Br)c2)cc1,2.51 µM (active),–
O=C(Oc1ccccc1)N1CCC2(CC1)CN(c1ccncc1)C2,7.94 µM (active),–
O=C(O)c1nn(-c2ccccc2)ccc1=O,inactive,–
COc1ccc(-n2c(=O)c(C)nc3cnc(N4CCOCC4)nc32)cc1,inactive,–
CN(N=O)c1ccc(/C=C\c2ccnc3ccccc23)cc1,–,14.4% [at 11.4 µM] (inactive)
O=C(O)c1cccc(C(=O)O)c1S(=O)Cc1ccccc1 (stereo not given),–,41.5% [at 11.4 µM] (inactive)
COc1ccccc1CNc1nc(-c2ccc(N(C)C)cc2)nc2ccccc12,10 µM (active),–
C[N+](C)(C)CCCCCC[N+](C)(C)C,inactive,–
O=C(c1ccccc1)c1cc(F)c(N2CCOCC2)cc1Cl,0.708 µM (active),–
CN1CCN(CC(=O)N2c3ccccc3C(=O)Nc3cccnc32)CC1,inactive,–
CC(C)CCN1CC(C(=O)N2CCN(c3ccc(F)cc3)CC2)CC1=O (stereo not given),inactive,–
Cc1cc(Cl)ccc1OCC(=O)Nc1nc(N)nc(N)n1,–,8.03% [at 11.4 µM] (inactive)
CC1CCN(C(=S)c2ccc(O)cc2)CC1,3.55 µM (active),–
COc1ccc2nc(C)cc(SCC(=O)Nc3c(C)cc(C)cc3C)c2c1,2.51 µM (active),–
Oc1ccc(/C=N/NC(=S)NCc2ccco2)cc1,10 µM (active),–
CC(=O)Nc1ccc(NC2=Nc3ccccc3N3C2=Nc2c(c(C)nn2-c2ccccc2)C3c2ccccc2)cc1 (stereo not given),2 µM (active),–
CC1=CC=CN2CC(O)CN=C12 (stereo not given),inactive,–
C[C@@](N)(C(=O)O)c1ccc(S(=O)(=O)O)cc1,inactive,–
CCS(=O)(=O)N1CCN(c2c(Cl)cccc2[N+](=O)[O-])CC1,10 µM (active),–
Cc1cc(C)c2c(=O)[nH]c(SCC(=O)N(C)C)nc2n1,inactive,–
CCC1OC23CCCCC2C(C#N)(C(=N)O3)C1(C#N)C#N (stereo not given),17.8 µM (active),–
N#C/C(=C/c1ccc(N2CCCC2)c([N+](=O)[O-])c1)c1nc2ccccc2[nH]1,1.26 µM (active),–

Compound,AC50,"activity, negative = inhibition"
O=C(COC(=O)c1cccnc1)c1ccc(Cl)c(Cl)c1,2.24 µM (active),–
O=C(/C=C/c1ccc2ccccc2c1)c1ccoc1,2 µM (active),–
COC(=O)C1(CC(C)C)C=C2C(=C(c3ccccc3)C(=O)C2C)CN1 (stereo not given),39.8 µM (active),–
CS(=O)(=O)N1CCC[C@@]2(CCN(c3ccccn3)C2)C1,inactive,–
CS(=O)(=O)c1cnc2c(-c3ccc(F)cc3)cnn2c1N,inactive,–
O=c1c(-c2ccc(F)cc2)nc2cncnc2n1-c1ccccc1,inactive,–
O=C1C2C3c4ccccc4C(c4ccccc43)C2C(=O)N1c1nc(-c2ccccc2)cs1 (stereo not given),1.78 µM (active),–
Cc1cc(C(C)(C)C)cc(C)c1CC1=NCCN1,inactive,–
CCOC(=O)C1=C(c2ccccc2)N=c2s/c(=C\c3ccco3)c(=O)n2C1c1cccs1 (stereo not given),2.24 µM (active),–
N[C@@H](CO)C(=O)O,inactive,–
CCOC(=O)c1c(C(C)(C)C)oc2ccc(O)cc12,3.98 µM (active),–
CCn1c(=O)cc(OCC(=O)Nc2cccnc2)c2ccccc21,inactive,–
CCC[C@@H]1C[C@@]1(CCC)C(NC(=O)OCc1ccccc1)c1ccc(-c2ccccc2)cc1 (stereo not given in full),1.26 µM (active),–
CCc1nc(SCC(=O)c2ccc(Cl)s2)c2oc3ccccc3c2n1,0.562 µM (active),–
CC(=O)N1CCC2(CCCN(c3ccccn3)C2)CC1,inactive,–
CC(C)NC(=O)c1ccc(-c2cccc(C(F)(F)F)c2)o1,7.08 µM (active),–
CS(=O)(=O)N1CCC2(CCCN(c3ncccn3)C2)CC1,inactive,–
CC(=O)N(C[C@@H](C)C(=O)O)c1c(I)cc(I)c(N)c1I,inactive,–
CCCN1CCC(=NNC(=O)c2ccc(Br)o2)CC1,25.1 µM (active),–
Cc1cccc(NCCNc2cccc(C)c2)c1,2.82 µM (active),–
O=C1CS/C(=C\[N+](=O)[O-])N1c1ccc(OC(F)(F)F)cc1,3.98 µM (active),–
CC(C)[C@]1(Cl)CC[C@@H]2[C@]3(C)CCC[C@@](C)(C(=O)O)[C@H]3C[C@H](Cl)[C@@]2(Cl)[C@H]1Cl,–,-28.4% [at 11.4 µM] (inactive)
COc1ccc(C(=O)Nc2ccc(Cl)cc2C(=O)NCCN2CCOCC2)cc1,10 µM (active),–
O=C(NCCc1ccc(Cl)cc1)C1CCN(S(=O)(=O)N2CCC3(CC2)OCCO3)CC1,4.47 µM (active),–

Compound,AC50,"activity, negative = inhibition"
CC(C)n1nnnc1SCC(=O)NCCc1ccccc1,7.94 µM (active),–
COc1cc(OC)c(C2C(C(=O)O)c3ccccc3C(=O)N2C)cc1OC (stereo not given),inactive,–
O=C(O)C1=CCCNC1,inactive,–
COC(=O)C1=C(NC(=O)c2cccc(OC)c2)CCS1,14.1 µM (active),–
CSc1ccc2c(c1)[C@H](N1CCN(C)CC1)Cc1ccccc1S2,inactive and 2.51 µM (active) and 7.94 µM (active),–
COc1ccc(-n2c(=S)[nH]c3cc(C(=O)NCCCN4CCCC4=O)ccc3c2=O)cc1,39.8 µM (active),–
Cc1csc(NC(=O)CCNS(=O)(=O)c2ccc3c(c2)c(=O)n(C)c(=O)n3C)n1,inactive,–
Cn1c2c(c(=O)n(C)c1=O)CN(CCN1CCNCC1)CN2,inactive,–
CCN(CC)CCNC(=O)c1cc(Cl)c(N)cc1OC,inactive,–
COc1ccc(N2CCN(CCNC(=O)c3c(C)cc(=O)oc3C)CC2)cc1,inactive,–
COc1ccc(NC(=O)N2CCCC3(CCN(C(=O)c4cccn4C)CC3)C2)cc1,inactive,–
Clc1cccc(CSc2nnc(-c3sccc3-n3cccc3)o2)c1,1.58 µM (active),–
COc1cc(C(=O)NCCC(C)C)c([N+](=O)[O-])cc1OC,inactive,–
NNC(=O)c1ccncc1,inactive,–
CN(C)/C=N/c1ncc(C(=O)c2ccc3ccccc3c2)s1,14.1 µM (active),–
Cc1cc(N2CCN(C)CC2)n2nc(-c3ccc(Cl)cc3)nc2n1,–,4.95% [at 11.4 µM] (inactive)
O=C(Nc1nnc(-c2ccc(Cl)cc2)o1)Nc1ccccc1Cl,inactive,–
Cc1cccc(CNc2ccnc(-c3ccccc3CN(C)C)n2)c1,inactive,–
Cc1ccc(C(=O)NCCNc2ccc(Cl)cc2[N+](=O)[O-])o1,7.94 µM (active),–
O=C(CSc1nc2ccccc2o1)NC(=O)NCc1ccccc1,3.55 µM (active),–
CCOC(=O)C(=CNc1ncccc1C)C(=O)OCC,0.891 µM (active),–
COc1cc(/C=C(/NC(=O)c2ccccc2Cl)C(=O)O)cc(OC)c1OC,inactive,–
COc1ccc(/C=C(/C#N)C(=O)NC2CCCCC2)cc1Br,inactive,–
CC(C)CN(CC(C)C)C1=N/C(=C\c2ccco2)C(=O)N1c1ccccc1,2.82 µM (active),–

Compound,AC50,"activity, negative = inhibition"
COc1ccc(C2C(C(=O)c3ccco3)=C(O)C(=O)N2Cc2cccnc2)cc1OC (stereo not given),inactive,–
CC(=O)Nc1ccc(C2=NN(CC#N)C(=O)SC2)cc1,inactive,–
CN(C)c1ncc2nc(-c3ccc(Cl)cc3)c(=O)n(Cc3cccs3)c2n1,inactive,–
C=CCNC(=O)/C(=C\c1ccc2c(c1)OCO2)NC(=O)c1ccc(Br)cc1,8.91 µM (active),–
CN1CC[C@@]2(CCCN(C(=O)c3cccc(F)c3)C2)C1,inactive,–
COc1cc2cc3c4cc(OC)c(OC)cc4cc[n+]3c(C)c2cc1OC,inactive,–
CCOC(=O)c1c(C)n(C)c2ccc(OC(=O)c3ccco3)cc12,5.01 µM (active),–
CCC1(c2ccccc2)C(=O)NCNC1=O,inactive,–
Cn1nc(C(F)(F)F)c(/C=N/OC(=O)c2ccccc2Cl)c1SCc1ccc(Cl)cc1,0.355 µM (active),–
CS(=O)(=O)N(CC(=O)Nc1cccc(F)c1)c1cccc([N+](=O)[O-])c1,7.94 µM (active),–
CCO/C([O-])=N/c1c[n+](N2CCOCC2)no1,inactive,–
C[C@@H]1C[C@H](OC(=O)[C@@H](O)c2ccccc2)CC(C)(C)N1C,–,37.5% [at 25.6 µM] (inactive)
O=C1Nc2ccccc2C1=Nc1cccc2ncccc12,–,27.9% [at 11.4 µM] (inactive)
CC(C)NC1(C(N)=O)CCN(Cc2ccccc2)CC1,–,-1.03% [at 11.4 µM] (inactive)
O=C(/C=C/c1cccc(Cl)c1)Nc1ccncc1,0.0708 µM (active),–
CN1CCN(c2ncc3nc(-c4cc(F)cc(F)c4)c(=O)n(C)c3n2)CC1,inactive,–
Brc1ccc([C@H]2CN3CCSC3=N2)cc1,inactive,–
O=C(O)c1ccccc1-c1ccccc1C(=O)Nc1ccccc1,inactive,–
COc1ccc([C@@H]2CC(=O)c3c(O)cc(O[C@H]4O[C@@H](CO[C@H]5O[C@@H](C)[C@@H](O)[C@@H](O)[C@@H]5O)[C@@H](O)[C@@H](O)[C@@H]4O)cc3O2)cc1O,inactive,–
O=c1c(-c2cc(F)cc(F)c2)nc2cncnc2n1C1CC1,inactive,–
COCCNc1ncnc2ccc(-c3ccoc3)cc12,inactive,–
Cc1ccc(-n2nnnc2Sc2nc([N+](=O)[O-])nn2C)cc1C,3.98 µM (active),–
Cc1cccc([C@@H]2CN(C)CCc3c2cc(O)c(O)c3Cl)c1,inactive,–
